# Measurements reported in the supplement of paper PMC4022240.
# ± gives the standard deviation.
# T1: HaloTag-ATRX ADD domain (163-292)
# T1 chain: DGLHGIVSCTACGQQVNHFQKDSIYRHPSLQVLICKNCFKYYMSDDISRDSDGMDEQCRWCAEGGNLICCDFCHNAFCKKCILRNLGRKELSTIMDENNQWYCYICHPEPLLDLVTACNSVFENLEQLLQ
# How the values were obtained:
# Test in all cases: peptide microarray binding signal (635 nm), min-max normalized on array (fraction of array maximum); higher = stronger binding
# Conditions in all cases: peptide region: H3 11-23
# [1] = target: T1, HaloTag-ATRX ADD domain (163-292)
# How it was run: (§1)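 Triplicate spots of histone 13-mer peptide–cellulose conjugates with a Cy3 tracer were printed on nitrocellulose and probed for 1 h at 4°C with biotin-labelled HaloTag reader fusions (10 nM to 1 μM) plus streptavidin-Alexa Fluor 647 or rabbit histone antibodies (1:10,000 to 1:2,000) plus anti-rabbit Alexa 647. An Axon GenePix 4000B read the 635 nm channel. Binding signal is the spot-triplicate mean intensity after min-max scaling within each library.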
# [2] = target: HaloTag-ING2 PHD (mouse Ing2 200-280)
# How it was run: as §1
# [3] = target: anti-H3K4me3 antibody ab8580
# How it was run: as §1
# [4] = target: anti-H3K9me3 antibody ab8898
# How it was run: as §1
# [5] = peptide modifications: H3K18ac, binder concentration: 1:2,000 dilution
# [6] = peptide modifications: H3K18ac, binder concentration: 1:10,000 dilution
# [7] = peptide modifications: H3R17cit H3K18me1, binder concentration: 1:2,000 dilution
# [8] = peptide modifications: H3R17cit H3K18me1, binder concentration: 1:10,000 dilution
# [9] = peptide modifications: H3K14me3 H3R17cit, binder concentration: 1:2,000 dilution
# [10] = peptide modifications: H3K14me3 H3R17cit, binder concentration: 1:10,000 dilution
# [11] = peptide modifications: H3R17cit H3K18ac, binder concentration: 1:2,000 dilution
# [12] = peptide modifications: H3R17cit H3K18ac, binder concentration: 1:10,000 dilution
# [13] = peptide modifications: H3R17me1 H3K18me3, binder concentration: 1:2,000 dilution
# [14] = peptide modifications: H3R17me1 H3K18me3, binder concentration: 1:10,000 dilution
# [15] = peptide modifications: H3K14me3 H3K18me3, binder concentration: 1:2,000 dilution
# [16] = peptide modifications: H3K14me3 H3K18me3, binder concentration: 1:10,000 dilution
# [17] = peptide modifications: H3R17cit, binder concentration: 1:2,000 dilution
# [18] = peptide modifications: H3R17cit, binder concentration: 1:10,000 dilution
# [19] = peptide modifications: H3K18me1, binder concentration: 1:2,000 dilution
# [20] = peptide modifications: H3K18me1, binder concentration: 1:10,000 dilution
# [21] = peptide modifications: H3R17me2a H3K18ac, binder concentration: 1:2,000 dilution
# [22] = peptide modifications: H3R17me2a H3K18ac, binder concentration: 1:10,000 dilution
# [23] = peptide modifications: H3K18me3, binder concentration: 1:2,000 dilution
# [24] = peptide modifications: H3K18me3, binder concentration: 1:10,000 dilution
binder,measurement,setting,value
TGGKAPRKQLATK [H3 11-23 T G G K A P R Kac Q L A T K],peptide microarray binding signal,"[1]; peptide modifications: H3K18ac, binder concentration: 50 nM",0.00715 ± 0.00076
same,peptide microarray binding signal,"[1]; peptide modifications: H3K18ac, binder concentration: 500 nM",0.023 ± 0.014
same,peptide microarray binding signal,"[2]; peptide modifications: H3K18ac, binder concentration: 10 nM",0.0127 ± 0.0019
same,peptide microarray binding signal,"[2]; peptide modifications: H3K18ac, binder concentration: 100 nM",0.0351 ± 0.016
same,peptide microarray binding signal,[3]; [5],0.00259 ± 0.002
same,peptide microarray binding signal,[3]; [6],0.00462 ± 0.00058
same,peptide microarray binding signal,[4]; [5],0.00184 ± 8.2e-05
same,peptide microarray binding signal,[4]; [6],0.00173 ± 8.8e-05
TGGKAPRKQLATK [H3 11-23 T G G K A P Rcit Kme Q L A T K],peptide microarray binding signal,"[1]; peptide modifications: H3R17cit H3K18me1, binder concentration: 50 nM",0.00524 ± 6.5e-05
same,peptide microarray binding signal,"[1]; peptide modifications: H3R17cit H3K18me1, binder concentration: 500 nM",0.009239 ± 4.5e-05
same,peptide microarray binding signal,"[2]; peptide modifications: H3R17cit H3K18me1, binder concentration: 10 nM",0.00382 ± 0.00016
same,peptide microarray binding signal,"[2]; peptide modifications: H3R17cit H3K18me1, binder concentration: 100 nM",0.014 ± 0.0031
same,peptide microarray binding signal,[3]; [7],0.00383 ± 0.00052
same,peptide microarray binding signal,[3]; [8],0.0028 ± 0.00018
same,peptide microarray binding signal,[4]; [7],0.000846 ± 5.8e-05
same,peptide microarray binding signal,[4]; [8],0.000807
TGGKAPRKQLATK [H3 11-23 T G G Kme3 A P Rcit K Q L A T K],peptide microarray binding signal,"[1]; peptide modifications: H3K14me3 H3R17cit, binder concentration: 50 nM",0.00273 ± 3.1e-05
same,peptide microarray binding signal,"[1]; peptide modifications: H3K14me3 H3R17cit, binder concentration: 500 nM",0.003095 ± 2.4e-05
same,peptide microarray binding signal,"[2]; peptide modifications: H3K14me3 H3R17cit, binder concentration: 10 nM",0.00603 ± 0.00019
same,peptide microarray binding signal,"[2]; peptide modifications: H3K14me3 H3R17cit, binder concentration: 100 nM",0.00709 ± 0.00015
same,peptide microarray binding signal,[3]; [9],0.00325 ± 7.6e-05
same,peptide microarray binding signal,[3]; [10],0.00257 ± 6e-05
same,peptide microarray binding signal,[4]; [9],0.00877 ± 0.0011
same,peptide microarray binding signal,[4]; [10],0.00519 ± 0.00016
TGGKAPRKQLATK [H3 11-23 T G G K A P Rcit Kac Q L A T K],peptide microarray binding signal,"[1]; peptide modifications: H3R17cit H3K18ac, binder concentration: 50 nM",0.00473 ± 9.3e-05
same,peptide microarray binding signal,"[1]; peptide modifications: H3R17cit H3K18ac, binder concentration: 500 nM",0.0124 ± 0.00036
same,peptide microarray binding signal,"[2]; peptide modifications: H3R17cit H3K18ac, binder concentration: 10 nM",0.00364
same,peptide microarray binding signal,"[2]; peptide modifications: H3R17cit H3K18ac, binder concentration: 100 nM",0.0114 ± 0.0017
same,peptide microarray binding signal,[3]; [11],0.003 ± 0.00042
same,peptide microarray binding signal,[3]; [12],0.0028 ± 0.00011
same,peptide microarray binding signal,[4]; [11],0.000634 ± 2.6e-05
same,peptide microarray binding signal,[4]; [12],0.000865 ± 2.4e-05
TGGKAPRKQLATK [H3 11-23 T G G K A P Rme Kme3 Q L A T K],peptide microarray binding signal,"[1]; peptide modifications: H3R17me1 H3K18me3, binder concentration: 50 nM",0.0105 ± 0.00069
same,peptide microarray binding signal,"[1]; peptide modifications: H3R17me1 H3K18me3, binder concentration: 500 nM",0.0187 ± 0.002
same,peptide microarray binding signal,"[2]; peptide modifications: H3R17me1 H3K18me3, binder concentration: 10 nM",0.00901 ± 0.00033
same,peptide microarray binding signal,"[2]; peptide modifications: H3R17me1 H3K18me3, binder concentration: 100 nM",0.014 ± 0.0016
same,peptide microarray binding signal,[3]; [13],0.468 ± 0.19
same,peptide microarray binding signal,[3]; [14],0.29 ± 0.07
same,peptide microarray binding signal,[4]; [13],0.0548 ± 0.023
same,peptide microarray binding signal,[4]; [14],0.0168 ± 0.0037
TGGKAPRKQLATK [H3 11-23 T G G Kme3 A P R Kme3 Q L A T K],peptide microarray binding signal,"[1]; peptide modifications: H3K14me3 H3K18me3, binder concentration: 50 nM",0.00652 ± 5.7e-05
same,peptide microarray binding signal,"[1]; peptide modifications: H3K14me3 H3K18me3, binder concentration: 500 nM",0.00876 ± 0.00042
same,peptide microarray binding signal,"[2]; peptide modifications: H3K14me3 H3K18me3, binder concentration: 10 nM",0.00865 ± 0.0015
same,peptide microarray binding signal,"[2]; peptide modifications: H3K14me3 H3K18me3, binder concentration: 100 nM",0.0149 ± 0.0019
same,peptide microarray binding signal,[3]; [15],0.45 ± 0.069
same,peptide microarray binding signal,[3]; [16],0.408 ± 0.048
same,peptide microarray binding signal,[4]; [15],0.18 ± 0.013
same,peptide microarray binding signal,[4]; [16],0.0505 ± 0.0048
TGGKAPRKQLATK [H3 11-23 T G G K A P Rcit K Q L A T K],peptide microarray binding signal,"[1]; peptide modifications: H3R17cit, binder concentration: 50 nM",0.00364 ± 6.7e-05
same,peptide microarray binding signal,"[1]; peptide modifications: H3R17cit, binder concentration: 500 nM",0.0192 ± 0.00046
same,peptide microarray binding signal,"[2]; peptide modifications: H3R17cit, binder concentration: 10 nM",0.00794 ± 0.00039
same,peptide microarray binding signal,"[2]; peptide modifications: H3R17cit, binder concentration: 100 nM",0.0168 ± 0.0043
same,peptide microarray binding signal,[3]; [17],0.000302 ± 4.1e-05
same,peptide microarray binding signal,[3]; [18],0.00148 ± 0.00015
same,peptide microarray binding signal,[4]; [17],0.00122 ± 4.2e-05
same,peptide microarray binding signal,[4]; [18],0.0015 ± 6.7e-05
TGGKAPRKQLATK [H3 11-23 T G G K A P R Kme Q L A T K],peptide microarray binding signal,"[1]; peptide modifications: H3K18me1, binder concentration: 50 nM",0.00433 ± 0.00015
same,peptide microarray binding signal,"[1]; peptide modifications: H3K18me1, binder concentration: 500 nM",0.0187 ± 0.00044
same,peptide microarray binding signal,"[2]; peptide modifications: H3K18me1, binder concentration: 10 nM",0.00979 ± 0.0017
same,peptide microarray binding signal,"[2]; peptide modifications: H3K18me1, binder concentration: 100 nM",0.0252 ± 0.0035
same,peptide microarray binding signal,[3]; [19],0.00217 ± 0.00021
same,peptide microarray binding signal,[3]; [20],0.00108 ± 1.9e-05
same,peptide microarray binding signal,[4]; [19],0.00293 ± 8.2e-05
same,peptide microarray binding signal,[4]; [20],0.00173 ± 6e-05
TGGKAPRKQLATK [H3 11-23 T G G K A P Rme2a Kac Q L A T K],peptide microarray binding signal,"[1]; peptide modifications: H3R17me2a H3K18ac, binder concentration: 50 nM",0.00671 ± 0.00026
same,peptide microarray binding signal,"[1]; peptide modifications: H3R17me2a H3K18ac, binder concentration: 500 nM",0.0144 ± 0.001
same,peptide microarray binding signal,"[2]; peptide modifications: H3R17me2a H3K18ac, binder concentration: 10 nM",0.00967 ± 0.00055
same,peptide microarray binding signal,"[2]; peptide modifications: H3R17me2a H3K18ac, binder concentration: 100 nM",0.0188 ± 0.0034
same,peptide microarray binding signal,[3]; [21],0.00549 ± 0.00049
same,peptide microarray binding signal,[3]; [22],0.0302 ± 0.033
same,peptide microarray binding signal,[4]; [21],0.00273 ± 0.00027
same,peptide microarray binding signal,[4]; [22],0.00427 ± 0.0013
TGGKAPRKQLATK [H3 11-23 T G G K A P R Kme3 Q L A T K],peptide microarray binding signal,"[1]; peptide modifications: H3K18me3, binder concentration: 50 nM",0.0107 ± 0.00077
same,peptide microarray binding signal,"[1]; peptide modifications: H3K18me3, binder concentration: 500 nM",0.0257 ± 0.0005
same,peptide microarray binding signal,"[2]; peptide modifications: H3K18me3, binder concentration: 10 nM",0.00937 ± 0.00052
same,peptide microarray binding signal,"[2]; peptide modifications: H3K18me3, binder concentration: 100 nM",0.0178 ± 0.0018
same,peptide microarray binding signal,[3]; [23],0.257 ± 0.035
same,peptide microarray binding signal,[3]; [24],0.263 ± 0.14
same,peptide microarray binding signal,[4]; [23],0.0698 ± 0.0096
same,peptide microarray binding signal,[4]; [24],0.0292 ± 0.0022
